# According to article PMC11062922 (Nature Chemical Biology, 2023):
# Read-outs that look alike come from different tables or passages of the source.
# What was measured:
# Design in all cases: species or system human, MV4-11 + K-562 + COLO205 + SK-N-BE2 + OVCAR-8
# ACVR2B = settings: read-out: apparent Kd, compound concentrations: 100 nM and 1000 nM (sheet 'Samples'), n = 1
# AURKA = settings: read-out: apparent Kd; compound concentrations: 100 nM and 1000 nM (sheet 'Samples'), CATDS: 0.17816442953383199; n = 1
# AURKB = settings: read-out: apparent Kd; compound concentrations: 100 nM and 1000 nM (sheet 'Samples'), CATDS: 0.16275021162643; n = 1
# CDKL5 = settings: read-out: apparent Kd; compound concentrations: 100 nM and 1000 nM (sheet 'Samples'), CATDS: 3.9289785265400001E-2; n = 1
# FGFR1 = settings: read-out: apparent Kd; compound concentrations: 100 nM and 1000 nM (sheet 'Samples'), CATDS: 3.3147223570266997E-2; n = 1
# FLT3 = settings: read-out: apparent Kd; compound concentrations: 100 nM and 1000 nM (sheet 'Samples'), CATDS: 3.2008123306219403E-2; n = 1
# FLT4 = settings: read-out: apparent Kd; compound concentrations: 100 nM and 1000 nM (sheet 'Samples'), CATDS: 9.9526112559891702E-2; n = 1
# GSK3A = settings: read-out: apparent Kd, n = 1
# GSK3B = settings: read-out: apparent Kd, n = 1
# MAP3K1 = settings: read-out: apparent Kd; compound concentrations: 100 nM and 1000 nM (sheet 'Samples'), CATDS: 3.7364470577418298E-2; n = 1
# MAP3K5 = settings: read-out: apparent Kd; compound concentrations: 100 nM and 1000 nM (sheet 'Samples'), CATDS: 2.9017198987143701E-2; n = 1
# MAPK10 = settings: read-out: apparent Kd; compound concentrations: 100 nM and 1000 nM (sheet 'Samples'), CATDS: 3.1635267678624499E-2; n = 1
# MAPK9 = settings: read-out: apparent Kd; compound concentrations: 100 nM and 1000 nM (sheet 'Samples'), CATDS: 4.3387929743655899E-2; n = 1
# NQO2 = settings: read-out: apparent Kd; compound concentrations: 100 nM and 1000 nM (sheet 'Samples'), CATDS: 5.8964681911963503E-2; n = 1
# NUAK1 = settings: read-out: apparent Kd; compound concentrations: 100 nM and 1000 nM (sheet 'Samples'), CATDS: 3.13847647871121E-2; n = 1
# PLK4 = settings: read-out: apparent Kd; compound concentrations: 100 nM and 1000 nM (sheet 'Samples'), CATDS: 5.2678675037883101E-2; n = 1
# PRKAA2 = settings: read-out: apparent Kd; compound concentrations: 100 nM and 1000 nM (sheet 'Samples'), CATDS: 3.01302788001056E-2; n = 1
# RET = settings: read-out: apparent Kd, compound concentrations: 100 nM and 1000 nM (sheet 'Samples'), n = 1
# SLK = settings: read-out: apparent Kd; compound concentrations: 100 nM and 1000 nM (sheet 'Samples'), CATDS: 2.96585498316322E-2; n = 1
# STK10 = settings: read-out: apparent Kd; compound concentrations: 100 nM and 1000 nM (sheet 'Samples'), CATDS: 4.4384834768784902E-2; n = 1
# STK16 = settings: read-out: apparent Kd; compound concentrations: 100 nM and 1000 nM (sheet 'Samples'), CATDS: 3.04344636095151E-2; n = 1
# TEC = settings: read-out: apparent Kd; compound concentrations: 100 nM and 1000 nM (sheet 'Samples'), CATDS: 3.6245892865131898E-2; n = 1
# TTN = settings: read-out: apparent Kd; compound concentrations: 100 nM and 1000 nM (sheet 'Samples'), CATDS: 3.6738161320686101E-2; n = 1
# BCR = settings: read-out: apparent Kd; compound concentrations: 100 nM and 1000 nM (sheet 'Samples'), CATDS: 0.13309110379765501; n = 1
# EPHA1 = settings: read-out: apparent Kd; compound concentrations: 100 nM and 1000 nM (sheet 'Samples'), CATDS: 0.10065713248800801; n = 1
# GAK = settings: read-out: apparent Kd; compound concentrations: 100 nM and 1000 nM (sheet 'Samples'), CATDS: 0.10209993083840201; n = 1
# PTK6 = settings: read-out: apparent Kd; compound concentrations: 100 nM and 1000 nM (sheet 'Samples'), CATDS: 9.8392012299874307E-2; n = 1
# RIPK2 = settings: read-out: apparent Kd; compound concentrations: 100 nM and 1000 nM (sheet 'Samples'), CATDS: 0.37039480382744999; n = 1
# RIPK3 = settings: read-out: apparent Kd; compound concentrations: 100 nM and 1000 nM (sheet 'Samples'), CATDS: 7.5580251546270003E-2; n = 1
# SIK2 = settings: read-out: apparent Kd; compound concentrations: 100 nM and 1000 nM (sheet 'Samples'), CATDS: 0.152739498183388; n = 1
# ACVR1 = settings: read-out: apparent Kd; compound concentrations:100 nM and 1000 nM (sheet 'Samples'); n = 1
# CDK16 = settings: read-out: apparent Kd; compound concentrations:100 nM and 1000 nM (sheet 'Samples'); n = 1
# CDK17 = settings: read-out: apparent Kd; compound concentrations:100 nM and 1000 nM (sheet 'Samples'); n = 1
# CDK6 = settings: read-out: apparent Kd; compound concentrations:100 nM and 1000 nM (sheet 'Samples'); n = 1
# CDK9 = settings: read-out: apparent Kd; compound concentrations:100 nM and 1000 nM (sheet 'Samples'); n = 1
# EIF2AK1 = settings: read-out: apparent Kd; compound concentrations:100 nM and 1000 nM (sheet 'Samples'); n = 1
# ICK = settings: read-out: apparent Kd; compound concentrations:100 nM and 1000 nM (sheet 'Samples'); n = 1
# MAPK7 = settings: read-out: apparent Kd; compound concentrations:100 nM and 1000 nM (sheet 'Samples'); n = 1
# PDGFRB = settings: read-out: apparent Kd; compound concentrations:100 nM and 1000 nM (sheet 'Samples'); n = 1
# PIM2 = settings: read-out: apparent Kd; compound concentrations:100 nM and 1000 nM (sheet 'Samples'); n = 1
# TAOK2 = settings: read-out: apparent Kd; compound concentrations:100 nM and 1000 nM (sheet 'Samples'); n = 1
# [1] = compound concentrations:100 nM and 1000 nM (sheet 'Samples')
structure (smiles),measurement,setting,value
Cc1ccc(Nc2ccnc(Nc3ccc(C)c(F)c3)n2)cc1O.Cl [GW582868A],potency estimated from few doses,ACVR2B; CATDS: 1,664 nM
Cc1[nH]nc2c1N=C(c1ccccc1F)c1cc(C(N)=O)ccc1N2 [RO0282586-000],potency estimated from few doses,ACVR2B; CATDS: 3.5760557024692601E-2,1000 nM
same,potency estimated from few doses,AURKA,30 nM
same,potency estimated from few doses,AURKB,34.5 nM
same,potency estimated from few doses,CDKL5,749 nM
same,potency estimated from few doses,FGFR1,1300 nM
same,potency estimated from few doses,FLT3,1480 nM
same,potency estimated from few doses,FLT4,82.8 nM
same,potency estimated from few doses,"GSK3A; compound concentrations: 100 nM and 1000 nM (sheet 'Samples'), CATDS: 0.17602991696345399",30.5 nM
same,potency estimated from few doses,"GSK3B; compound concentrations: 100 nM and 1000 nM (sheet 'Samples'), CATDS: 0.14122707507865501",43.6 nM
same,potency estimated from few doses,MAP3K1,873 nM
same,potency estimated from few doses,MAP3K5,2230 nM
same,potency estimated from few doses,MAPK10,1550 nM
same,potency estimated from few doses,MAPK9,564 nM
same,potency estimated from few doses,NQO2,259 nM
same,potency estimated from few doses,NUAK1,1600 nM
same,potency estimated from few doses,PLK4,340 nM
same,potency estimated from few doses,PRKAA2,1890 nM
same,potency estimated from few doses,RET; CATDS: 5.3147422630729399E-2,333 nM
same,potency estimated from few doses,SLK,2020 nM
same,potency estimated from few doses,STK10,530 nM
same,potency estimated from few doses,STK16,1810 nM
same,potency estimated from few doses,TEC,960 nM
same,potency estimated from few doses,TTN,920 nM
Fc1cc(Cl)ccc1Nc1ccnc2cc(-c3ccc(CN4CCCCC4)o3)ccc12 [GW560116X],potency estimated from few doses,ACVR2B; CATDS: 8.5008478980750105E-2,1080 nM
same,potency estimated from few doses,BCR,359 nM
same,potency estimated from few doses,EPHA1,670 nM
same,potency estimated from few doses,GAK,646 nM
same,potency estimated from few doses,PTK6,710 nM
same,potency estimated from few doses,RET; CATDS: 0.106923709019676,577 nM
same,potency estimated from few doses,RIPK2,69.3 nM
same,potency estimated from few doses,RIPK3,1650 nM
same,potency estimated from few doses,SIK2,276 nM
CCN1CCN(CCCC(=O)Nc2n[nH]c3nc(-c4ccc(O)cc4)c(Br)cc23)CC1 [SB-731579],potency estimated from few doses,ACVR1,914 nM
same,potency estimated from few doses,CDK16,1220 nM
same,potency estimated from few doses,CDK17,986 nM
same,potency estimated from few doses,CDK6,1070 nM
same,potency estimated from few doses,CDK9,1180 nM
same,potency estimated from few doses,EIF2AK1,201 nM
same,potency estimated from few doses,GSK3A; [1],4.8 nM
same,potency estimated from few doses,GSK3B; [1],20.1 nM
same,potency estimated from few doses,ICK,1420 nM
same,potency estimated from few doses,MAPK7,1360 nM
same,potency estimated from few doses,PDGFRB,145 nM
same,potency estimated from few doses,PIM2,557 nM
same,potency estimated from few doses,TAOK2,1350 nM
